According to PubChem BioAssay AID651593 (National Center for Advancing Translational Sciences (NCATS), 2012):
Among all 1,100 compounds or so, about 860 (78%) were called active. Not shown: some 19% with an inconclusive outcome. Calls follow the shape of the dose curve; as a rule, active = well fitted activation curve with a large enough effect; inconclusive = small, poorly fitted or top-dose-only effect; inactive = flat fitted curve, though single readings scatter. So high a share suggests a set chosen from earlier hits. The list shows a part of the results.

assay: qHTS of Nrf2 Activators: Hit Validation in Primary Assay; details: Nrf2/ARE reporter cell assay; Potency: activation; series mostly up to 46.1 µM; also: nearly all actives have a fitted effect of over 70% in size
How it was run: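 AREc32 cells stably carrying an ARE-driven firefly luciferase, plated overnight, then exposed 24 h at 37 °C to compounds at several concentrations. ARE activation read as luminescence with Steady-Glo after 30 min at room temperature.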
Potency is read from the fitted curve at half-maximal effect.

Structure (SMILES) | Potency
Cc1ccc(C)c(/C=N/Nc2ccccn2)c1 | 6.51 µM (active)
Brc1cc(Cc2nnc(-c3ccccc3)o2)c(Br)s1 | 8.2 µM (active)
O=C(N/N=C/c1ccco1)Nc1ccccc1 | 8.2 µM (active)
Cc1csc2c(=O)sc(NC(=O)c3ccc(F)cc3Cl)nc12 | 2.59 µM (active)
O=[N+]([O-])c1cc(Cl)cc(/C=N/Nc2nc3ccccc3s2)c1O | inactive
CC(=O)N1CCc2c(sc(NC(=O)CCS(=O)(=O)c3ccccc3)c2C#N)C1 | 18.4 µM (active)
Clc1ccc(C=Cc2ccccn2)c(Cl)c1 | 3.66 µM (active)
Brc1cc(Br)c2nc(-c3cccs3)ccc2c1 | 4.11 µM (active)
O=C(Nc1ccc(F)cc1F)c1cc(-c2ccco2)nc2ccccc12 | 0.731 µM (active)
S=C(NNc1ccc2ccccc2c1)NC1CCCCC1 | 13 µM (active)
Cc1cccc(N=C/C(C(=O)C(F)(F)F)=C(\O)c2ccco2)c1 | 20.6 µM (active)
COc1ccc(NC(=O)c2ccc([N+](=O)[O-])s2)c([N+](=O)[O-])c1 | 9.2 µM (active)
O=C(Nc1ncc2c(n1)CC(c1ccco1)CC2=O)c1ccc(Cl)cc1 (stereo not given) | 9.2 µM (active)
Cc1ccc(CNC(=O)c2sccc2-n2cccc2)cc1 | 5.17 µM (active)
COc1ccc(Cl)cc1NC(=O)c1cc(-c2ccco2)on1 | 2.59 µM (active)
O=[N+]([O-])c1ccccc1/C=N/Nc1nccnc1Cl | 16.4 µM (active)
O=C(Nc1nccc(-c2cccs2)n1)c1cccs1 | 2.59 µM (active)
CSc1nc(Oc2ccc(Cl)cc2)c2sccc2n1 | 6.51 µM (active)
O=C(COCc1cc(-c2cccs2)on1)Nc1cc(Cl)ccc1O | 2.31 µM (active)
O=C(Cn1cnc2ccccc21)N/N=C/C(Br)=C/c1ccccc1 | 20.6 µM (active)
Cc1ccc2cc3c(NC(=O)c4ccco4)nn(C)c3nc2c1 | 2.59 µM (active)
O=C(Nc1ccccc1F)c1ccc(-c2cccc([N+](=O)[O-])c2)o1 | 2.31 µM (active)
c1ccc(CSc2nccc(-c3ccco3)n2)cc1 | 20.6 µM (active)
CC(=O)Nc1ccc(N=Nc2ccccc2)cc1[N+](=O)[O-] | 3.66 µM (active)
C=CCSc1nccc(-c2cc(Cl)sc2Cl)n1 | 6.51 µM (active)
O=C(/C=C/c1ccccc1Cl)Nc1nc(-c2cccs2)ns1 | 7.31 µM (active)
c1coc(-c2ccnc3nc(-n4cccc4)nn23)c1 | 4.11 µM (active)

Structure (SMILES) | Potency
Cc1sc(NC(=O)c2ccco2)c(CN2CCCCC2)c1C | inactive
CC(OC(=O)/C=C/c1ccc2ccccc2n1)C(=O)Nc1ccc(S(N)(=O)=O)cc1 (stereo not given) | 20.6 µM (active)
O=C(Nc1ccccn1)Nc1ccccc1Cl | 9.2 µM (active)
O=[N+]([O-])c1ccccc1C=CC=NN=Cc1ccccc1O | 3.26 µM (active)
Cc1cc(C)c2c(N)c(C(=O)c3ccc(Br)cc3)oc2n1 | 4.11 µM (active)
NS(=O)(=O)c1ccc(NC(=O)c2cc(-c3cccs3)nc3ccccc23)cc1 | inactive
C/C(=N\NC(=O)c1cccc(S(=O)(=O)N2CCCC2)c1)c1ccco1 | 2.31 µM (active)
Cc1cccc(NC(=S)NC(=O)c2ccc(Br)o2)c1 | 10.3 µM (active)
O=C(N/N=C\c1ccco1)Nc1cccc(Cl)c1 | 2.31 µM (active)
Cc1cccc(C)c1OCC(=O)N/N=C/C=C/c1ccco1 | 0.517 µM (active)
CCOC(=O)c1sc(NC(=O)c2ccco2)nc1C | 2.59 µM (active)
CCc1nnc(NC(=O)/C=C/c2ccco2)s1 | 6.51 µM (active)
CN1CCN(C(=O)CCN2C(=O)/C(=C/c3cccc(Br)c3)SC2=S)CC1 | 5.17 µM (active)
CNc1ccc(-c2nc(-c3ccco3)no2)cc1[N+](=O)[O-] | 1.84 µM (active)
Cc1sc2c(c1C)C(=O)NC(c1ccccc1F)N2 (stereo not given) | 20.6 µM (active)
CS/C(=C\C(=O)c1ccco1)Nc1ccccc1Cl | 4.61 µM (active)
O=[N+]([O-])c1cccc(-c2nc(-c3ccccn3)no2)c1 | 2.06 µM (active)
O=C(Nc1nc2c(Cl)cccc2s1)c1ccc([N+](=O)[O-])o1 | 3.66 µM (active)
O=C(Nc1ncnc2sc3c(c12)CCC3)c1ccco1 | 0.291 µM (active)
Cn1c(=O)c2nc(-c3ccccc3)oc2c2ccccc21 | 1.84 µM (active)
COc1cc2c(c(Br)c1N)-c1cc(Br)c(N)cc1C2=O | 4.11 µM (active)
O=C(N/N=C/c1ccc(-c2cccc([N+](=O)[O-])c2)o1)c1cccs1 | 2.06 µM (active)
Cc1cc(C)c(C#N)c(OCC(=O)c2ccccc2)n1 | 5.17 µM (active)
O=[N+]([O-])c1ccccc1C=NNc1ccccc1 | 5.17 µM (active)
COc1ccccc1NC(=O)c1cc(Cl)nc2ccccc12 | 5.17 µM (active)
Cn1c(N/N=C/c2cccs2)cc(=O)n(C)c1=O | 2.59 µM (active)
Cn1nc(C(=O)Nc2c(-c3ccccc3)nc3sccn23)c2ccccc2c1=O | 9.2 µM (active)

Structure (SMILES) | Potency
COc1ccccc1-c1nnc(NC(C)=O)s1 | 20.6 µM (active)
O=C(/C=C/c1ccco1)Nc1cccc2cccnc12 | 0.82 µM (active)
COC(=O)c1cc(S(=O)(=O)C(C)C)c(S(C)=O)s1 (stereo not given) | 20.6 µM (active)
Cc1cc(C)c(C#N)c(OCC(=O)c2ccc(Br)cc2)n1 | 4.61 µM (active)
Oc1ccc(Cl)cc1/C=C/c1ccc2cccc(O)c2n1 | 4.61 µM (active)
CCCn1c(-c2cccs2)nc2nc3ccccc3nc21 | 1.84 µM (active)
CCOC(=O)c1ccsc1NC(=O)CCS(=O)(=O)c1ccccc1 | 18.4 µM (active)
CC1(C)CC[C@]2(C(=O)n3ccnc3)CC[C@]3(C)[C@H](C(=O)C=C4[C@@]5(C)C=C(C#N)C(=O)C(C)(C)[C@@H]5CC[C@]43C)[C@@H]2C1 | 0.092 µM (active)
c1ccc(N/N=C2\CCCc3ccccc32)nc1 | 14.6 µM (active)
COC(=O)C1=C(C)N(c2ccc(Br)cc2)C(=O)/C1=C\c1ccco1 | 18.4 µM (active)
O=C(NCCc1c[nH]c2ccccc12)c1ccc([N+](=O)[O-])o1 | 5.17 µM (active)
COc1ccc(COc2ccsc2C(=O)Nc2ccc(Cl)cc2)cc1 | 4.61 µM (active)
O=C(NC(=S)Nc1cc(C(F)(F)F)ccc1Cl)c1ccccc1 | 2.91 µM (active)
CNc1ccc(Br)cc(C(=O)/C=C/c2cccc(Cl)c2Cl)c1=O | 1.84 µM (active)
Brc1cc2c(cc1/C=N/Nc1nc3ccccc3s1)OCO2 | 2.31 µM (active)
O=c1[nH]c(/C=C/c2ccccc2[N+](=O)[O-])nc2ccccc12 | 0.411 µM (active)
O=[N+]([O-])c1ccccc1N/N=C/c1c[nH]c2ccccc12 | 2.59 µM (active)
COC(=O)c1c(NC(=O)c2ccco2)sc(C)c1C | 2.59 µM (active)
Clc1ccc(/C=N/Nc2nnc(Cl)c3ccccc23)cc1 | 2.31 µM (active)
N/C(=N\OC(=O)c1cc(Cl)ccc1Cl)c1cccnc1 | 2.59 µM (active)
CCN(CC)c1ccc2c(c1)oc(=O)c1c(Cl)cc(=O)oc12 | inactive
O=c1c2cc3c(=O)n(-c4ccccc4O)c(=O)c3cc2c(=O)n1-c1ccccc1O | inactive
Cc1ccc(S(=O)(=O)c2nc(S(C)(=O)=O)sc2N2CCC3(CC2)OCCO3)cc1 | 10.3 µM (active)
Cc1nn2c(-c3ccccc3)nnc2c2ccccc12 | 4.11 µM (active)
CCCn1nc([N+](=O)[O-])c(C(C#N)c2nc3ccccc3s2)c(Cl)c1=O (stereo not given) | 2.31 µM (active)
C#CCSc1nc(-c2ccccc2)cc(C(F)(F)F)c1C#N | 11.6 µM (active)
CCc1nn2c(-c3ccco3)ccnc2c1-c1ccccc1 | inactive

Structure (SMILES) | Potency
COn1c(=O)c(-c2cccc(Br)c2)[n+]([O-])c2ccccc21 | 14.6 µM (active)
COC(=O)c1sccc1NC(=O)c1ccc(Br)s1 | 7.31 µM (active)
Cc1ccc2ccc(C3C(=O)c4ccccc4C3=O)nc2c1 | 1.64 µM (active)
C(=Cc1cnnc2ccccc12)c1ccccc1 | 2.91 µM (active)
C#CCSc1nc(-c2cccs2)ccc1C#N | 4.61 µM (active)
Oc1ccc(Cl)cc1N=Cc1sc2ccccc2c1Cl | 6.51 µM (active)
O=C(N/N=C\C=C\c1ccco1)c1cc(-c2ccc3ccccc3c2)n[nH]1 | 8.2 µM (active)
O=C(Nc1ccccn1)c1ccc(Cl)c([N+](=O)[O-])c1 | 18.4 µM (active)
O=C(/C=C/Nc1ccc(F)c(Cl)c1)c1ccco1 | 1.3 µM (active)
Cc1ncc(N=Nc2ccccc2)c(-c2ccccc2)n1 | 3.66 µM (active)
O=C(CCS(=O)(=O)c1ccccc1)Nc1nc2c(s1)COc1ccccc1-2 | 6.51 µM (active)
Cc1ccc(C(=O)Nc2nc(-c3ccco3)c(-c3ccco3)s2)o1 | 0.92 µM (active)
Cc1[nH]c2ccccc2c1N=Nc1ccccc1C(=O)O | 2.59 µM (active)
Cc1csc(NC(=O)c2cc(-c3ccco3)nc3ccccc23)n1 | 2.59 µM (active)
CCn1nc(C(=O)Nc2cccc3ccccc23)c(Cl)c1Cl | 18.4 µM (active)
Cc1cccc2c(=O)n(C(=O)c3ccccc3)c(N)nc12 | 1.03 µM (active)
O=C(N/N=C/c1ccc(Br)s1)c1cccs1 | 2.91 µM (active)
S=c1[nH]nc(-c2ccccc2)n1/N=C/C=C/c1ccco1 | inactive
O=C1C2C3C=CC(C4CC34)C2C(=O)N1/N=C/c1ccc([N+](=O)[O-])o1 (stereo not given) | 3.66 µM (active)
CS(=O)(=O)c1nc(S(=O)(=O)c2ccc(Cl)cc2)c(N2CCOCC2)s1 | 4.11 µM (active)
CCOc1ccccc1NS(=O)(=O)c1c(C(=O)OC)sc2cccc(F)c12 | 14.6 µM (active)
Nc1nc(Nc2cccc(Cl)c2)nc(NCCO)c1[N+](=O)[O-] | 2.59 µM (active)
Cc1ccc(OCC(=O)Nc2cccc3ccccc23)c([N+](=O)[O-])n1 | 11.6 µM (active)
Cc1ccc(NC(=O)/C=C/c2ccc([N+](=O)[O-])s2)cc1 | 2.31 µM (active)
